Data as given in PubChem BioAssay AID720536 (National Center for Advancing Translational Sciences (NCATS), 2013).
Hit rate of the full screen: of about 1,600 compounds, about 650 (41%) were called active. Roughly 39% stayed inconclusive and do not appear here. The call rests on the fitted dose curve; in most records, active means well fitted inhibition curve with a large enough effect; inconclusive means small, poorly fitted or top-dose-only effect; inactive means no such curve, though single readings can be large or run the other way. The set was probably picked from earlier hits. Shown is part of a subset that was picked to be rich in actives.

assay: qHTS for Inhibitors of TGF-b: CCL64 Cells Orthogonal Assay for Cherry Picks; settings: CCL64 CAGA-GFP reporter, TGF-b stimulated, GFP fluorescence, 18 h; series mostly up to 46.1 µM; further: nearly all actives have a fitted effect of over 65% in size
Source text: TGF-b is a main component in the TGF-b signaling pathway which plays diverse roles in cellular and development pathways. TGF-b is the mediated by the transcription factors Smads. Although the Smad-dependent pathway is the primary canonical TGF-b signaling node, TGF-b1 can also activate alternative signaling pathways, including those involving MAPK (ERK, JNK and p38). This interaction may mediate or enhance Smad-dependent responses, or can exert Smad-independent effects. The complexity of this signaling cascade allows the TGF-b superfamily to perform unique, overlapping or redundant functions. We believe that targeting the TGF-beta pathway at the Smad-transcription factor level may eliminate the consequences of disrupting the entire pathway and offer specificity without affecting other signaling pathways. Smad3 is the primary transducer of TGF-b's signals and Smad3 regulates many functions attributed to TGF-b signaling. We hypothesize that Smad3 inhibitors will selectively eliminate Smad3-specific TGF-beta signals without undesired off-target effects. We aim to identify Smad3-small molecule antagonists using a quantitative high throughput screening (qHTS) approach. A high-throughput assay was developed to screen the NIH Molecular Libraries Small Molecule Repository (MLSMR). This is a cell based assay, where TGF-b is tagged with GFP. This orthogonal assay was run using CCL64 cells (as opposed to HepG2); activity was desired in this assay as this indicated the hits identified from the screen are not a cell-based artifact. MH087449NIH Chemical Genomics Center [NCGC] NIH Molecular Libraries Probe Centers Network [MLPCN] MLPCN Grant: MH087449 Assay Submitter (PI): Sushil Rane, National Institute of Diabetes and Kidney Diseases
Suspensions of trypsinized CCL64 CAGA-GFP cells were dispensed into white, tissue culture-treated, solid 1536-well plates at 5uL/well (1000 cells/well final concentration) in DMEM medium supplemented with 1% FBS. Plates were incubated at 37 degrees C for 2 hours, after which 23 nL of compounds or DMSO were delivered to each well using a pin tool. One uL of recombinant TGF-beta in DMEM (1% FBS) was then dispensed (500 pg/mL final concentration), and plates were incubated at 37 degrees C for 18 hours. The plates were measured on an Acumen eX3 Explorer plate reader for GFP fluorescence (ex488/em500-530). GFP values were calculated by determining the mean GFP fluorescence of individual cells, and compiling these values for each well to determine a total well GFP signal. The %Activity was determined from the corrected fluorescence values. A titration of the known TGF-B inhibitor SB431542 was included to monitor plate performance, while unstimulated […] (-TGF-B) control wells were used to normalize %Activity of identified inhibitors; unstimulated wells corresponded to 100%Activity (full inhibition), while stimulated cell controls (+DMSO) were used to normalize 0%Activity (no inhibition). Concentration-response curves were fitted to the signals arising from the resulting fluorescence. The concentration-effect curves were then classified based on curve quality (r2), response magnitude and degree of measured activity, and compounds were subsequently categorized based on their curve class.
Potency means the concentration at half of the fitted maximal effect.

Compound	Potency
CN(C)c1nc(N)nc(CSc2nnnn2-c2cccc3ccccc23)n1	inactive
Cc1cccc(CS(=O)(=O)c2ncc(Cl)c(C(=O)Nc3ccc(F)cc3)n2)c1	4.61 µM (active)
Fc1cc(F)c2nc(Nc3nc4c(F)cccc4s3)sc2c1	inactive
COc1ccc(-c2csc(NC3OC(=O)c4ccccc43)n2)cc1 (centres undefined)	11.6 µM (active)
CCOC(=O)C1=C(N)N(c2ccc(C)cc2)C2=C(C(=O)CCC2)C1c1cccs1 (centres undefined)	23.1 µM (active)
CCCOc1ccccc1C1CC(=O)Nc2cc3c(cc21)OCO3 (centres undefined)	13 µM (active)
Clc1ccc2c(c1)C1=C(C(c3ccncc3)O2)C(c2ccc(Br)cc2)n2ncnc2N1 (centres undefined)	10.3 µM (active)
CC(=NNC(=S)N1CCCCCC1)c1ccccn1	4.11 µM (active)
O=C(NC1=CC(=O)c2ccccc2C1=O)c1ccccc1	3.66 µM (active)
Cc1cc(C)cc(N(CC(=O)N2CC=C(c3ccccc3)CC2)S(=O)(=O)c2c(C)noc2C)c1	10.3 µM (active)
Clc1ccc(Nc2nc(-c3cccs3)cs2)nc1	29.1 µM (active)
OCCCNc1nccc(-c2cc(Nc3cccc(Cl)c3)ncn2)n1	1.3 µM (active)
c1ccc2cc3c(NCCN4CCOCC4)ccnc3cc2c1	13 µM (active)
O=C(Nc1ccc(Br)cn1)c1ccc([N+](=O)[O-])o1	13 µM (active)
COc1ccc(CC(=O)Nc2ccccc2NC(=O)c2ccco2)cc1OC	inactive
CC(=O)c1ccc(-c2cnc3c(NC=O)cc(-c4cccc(NS(C)(=O)=O)c4)cn23)cc1	5.17 µM (active)
Cc1cccc2sc(N(CCCN(C)C)C(=O)CCS(=O)(=O)c3ccccc3)nc12	3.26 µM (active)
COC(=O)COc1cccc2c(=O)n(CC(=O)NCc3ccccc3)ccc12	inactive
CN(C)CCNC(=O)c1ccc(Cl)c2cc3ccccc3nc12	4.61 µM (active)
CCCOc1ccc(F)cc1-c1cc(C(=O)Nc2ccc(F)c(Cl)c2)[nH]n1	25.9 µM (active)
COc1cc(NC(=O)c2ccccc2NS(=O)(=O)c2ccc(Cl)s2)cc(OC)c1	4.61 µM (active)
COc1cc(/C=C2\Oc3ccc(C#Cc4ccc(O)cc4)cc3C2=O)cc(OC)c1	5.17 µM (active)

Compound	Potency
Cc1ccc(S(=O)(=O)Nc2ccc3c(c2)C(=O)N([C@H](C)CO)C[C@@H](C)[C@@H](CN(C)C(=O)Nc2cccc4ccccc24)O3)cc1	inactive
O=C(/C(=C/c1cccc(Cl)c1)c1nc2ccccc2[nH]1)c1ccccc1	4.61 µM (active)
Cc1ccc(-c2nc3ccc(Br)cn3c2Cc2ccccc2C(F)(F)F)cc1	inactive
COc1ccc(CNC(=O)C[C@H]2C[C@H](C(=O)N3CCOCC3)[C@@]3(CCC4CCCC4)c4[nH]c5ccc(Cl)cc5c4CCN3C2=O)cc1OC	5.17 µM (active)
Cc1cccc(NC(=O)c2nc(S(=O)(=O)Cc3ccccc3)ncc2Cl)c1	2.59 µM (active)
Cc1nc(/N=C(\N)NC(=O)NC2CCCCC2)nc2ccccc12	20.6 µM (active)
O=C(Nc1ccc(C2CC2(Cl)Cl)cc1)c1cccc([N+](=O)[O-])c1 (centres undefined)	14.6 µM (active)
O=[N+]([O-])c1ccccc1S(=O)(=O)Nc1cccc2cccnc12	8.2 µM (active)
COc1c(C(C)C)oc2cc3oc(=O)ccc3cc12	inactive
COc1cccc2sc(N(CCCN(C)C)C(=O)CCS(=O)(=O)c3ccccc3)nc12	2.91 µM (active)
Cn1c(=O)n(C)c2cc(S(=O)(=O)N3CCCc4ccccc43)ccc21	inactive
Cc1ccc(C)c(S(=O)(=O)N2CCN(CC(=O)Nc3ccc([N+](=O)[O-])cc3)CC2)c1	inactive
CC1CCc2c(nc3ncnn3c2Nc2ccc(OC(F)(F)F)cc2)C1 (centres undefined)	inactive
OCC1OC(n2cnc3c(N4CCCC4)ncnc32)C(O)C1O (centres undefined)	inactive
COc1cc(NC(=O)COC(=O)c2ccc([N+](=O)[O-])s2)cc(OC)c1OC	inactive
O=C(CCC(=O)N1CCN(S(=O)(=O)c2ccc(Cl)cc2)CC1)NCc1cccc(C(F)(F)F)c1	inactive
COc1cc(NC(=O)c2[nH]cnc2C(N)=O)cc(C(=O)Nc2cccc(C(F)(F)F)c2)c1	9.2 µM (active)
Cc1ccc(CN2CC(N3CCC(Cc4ccccc4)CC3)CS2(=O)=O)cc1 (centres undefined)	inactive
COc1cccc(CNc2nc(NCc3ccccc3OC)nc3ccsc23)c1	18.4 µM (active)
CCCc1cc(-c2n[nH]c(=S)n2CC)c2ccccc2n1	inactive
COc1ccc(-c2onc(C)c2-c2ccc3c(c2)OCCO3)c(O)c1	14.6 µM (active)
COc1ccc2nc(N3CCN(C(=O)c4ccc([N+](=O)[O-])o4)CC3)sc2c1	inactive
